Screening results deposited in PubChem BioAssay by several laboratories.
In the library only some 27% were active in any assay of this set; here they are far more common.
Cav3 T inh: blocks human Cav3.2 T-type calcium channel; B-score at 10 µM; Cav3.2-expressing cells, Fluo-4 calcium fluorescence FDSS; stronger effect = lower value; 100,000 tested, 4% active;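 active = single-dose well whose peak fluorescence ratio is a statistical outlier from its plate by either plate-standardised score or position-corrected B-score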
Target sequence (O95180 whole entry, looked up): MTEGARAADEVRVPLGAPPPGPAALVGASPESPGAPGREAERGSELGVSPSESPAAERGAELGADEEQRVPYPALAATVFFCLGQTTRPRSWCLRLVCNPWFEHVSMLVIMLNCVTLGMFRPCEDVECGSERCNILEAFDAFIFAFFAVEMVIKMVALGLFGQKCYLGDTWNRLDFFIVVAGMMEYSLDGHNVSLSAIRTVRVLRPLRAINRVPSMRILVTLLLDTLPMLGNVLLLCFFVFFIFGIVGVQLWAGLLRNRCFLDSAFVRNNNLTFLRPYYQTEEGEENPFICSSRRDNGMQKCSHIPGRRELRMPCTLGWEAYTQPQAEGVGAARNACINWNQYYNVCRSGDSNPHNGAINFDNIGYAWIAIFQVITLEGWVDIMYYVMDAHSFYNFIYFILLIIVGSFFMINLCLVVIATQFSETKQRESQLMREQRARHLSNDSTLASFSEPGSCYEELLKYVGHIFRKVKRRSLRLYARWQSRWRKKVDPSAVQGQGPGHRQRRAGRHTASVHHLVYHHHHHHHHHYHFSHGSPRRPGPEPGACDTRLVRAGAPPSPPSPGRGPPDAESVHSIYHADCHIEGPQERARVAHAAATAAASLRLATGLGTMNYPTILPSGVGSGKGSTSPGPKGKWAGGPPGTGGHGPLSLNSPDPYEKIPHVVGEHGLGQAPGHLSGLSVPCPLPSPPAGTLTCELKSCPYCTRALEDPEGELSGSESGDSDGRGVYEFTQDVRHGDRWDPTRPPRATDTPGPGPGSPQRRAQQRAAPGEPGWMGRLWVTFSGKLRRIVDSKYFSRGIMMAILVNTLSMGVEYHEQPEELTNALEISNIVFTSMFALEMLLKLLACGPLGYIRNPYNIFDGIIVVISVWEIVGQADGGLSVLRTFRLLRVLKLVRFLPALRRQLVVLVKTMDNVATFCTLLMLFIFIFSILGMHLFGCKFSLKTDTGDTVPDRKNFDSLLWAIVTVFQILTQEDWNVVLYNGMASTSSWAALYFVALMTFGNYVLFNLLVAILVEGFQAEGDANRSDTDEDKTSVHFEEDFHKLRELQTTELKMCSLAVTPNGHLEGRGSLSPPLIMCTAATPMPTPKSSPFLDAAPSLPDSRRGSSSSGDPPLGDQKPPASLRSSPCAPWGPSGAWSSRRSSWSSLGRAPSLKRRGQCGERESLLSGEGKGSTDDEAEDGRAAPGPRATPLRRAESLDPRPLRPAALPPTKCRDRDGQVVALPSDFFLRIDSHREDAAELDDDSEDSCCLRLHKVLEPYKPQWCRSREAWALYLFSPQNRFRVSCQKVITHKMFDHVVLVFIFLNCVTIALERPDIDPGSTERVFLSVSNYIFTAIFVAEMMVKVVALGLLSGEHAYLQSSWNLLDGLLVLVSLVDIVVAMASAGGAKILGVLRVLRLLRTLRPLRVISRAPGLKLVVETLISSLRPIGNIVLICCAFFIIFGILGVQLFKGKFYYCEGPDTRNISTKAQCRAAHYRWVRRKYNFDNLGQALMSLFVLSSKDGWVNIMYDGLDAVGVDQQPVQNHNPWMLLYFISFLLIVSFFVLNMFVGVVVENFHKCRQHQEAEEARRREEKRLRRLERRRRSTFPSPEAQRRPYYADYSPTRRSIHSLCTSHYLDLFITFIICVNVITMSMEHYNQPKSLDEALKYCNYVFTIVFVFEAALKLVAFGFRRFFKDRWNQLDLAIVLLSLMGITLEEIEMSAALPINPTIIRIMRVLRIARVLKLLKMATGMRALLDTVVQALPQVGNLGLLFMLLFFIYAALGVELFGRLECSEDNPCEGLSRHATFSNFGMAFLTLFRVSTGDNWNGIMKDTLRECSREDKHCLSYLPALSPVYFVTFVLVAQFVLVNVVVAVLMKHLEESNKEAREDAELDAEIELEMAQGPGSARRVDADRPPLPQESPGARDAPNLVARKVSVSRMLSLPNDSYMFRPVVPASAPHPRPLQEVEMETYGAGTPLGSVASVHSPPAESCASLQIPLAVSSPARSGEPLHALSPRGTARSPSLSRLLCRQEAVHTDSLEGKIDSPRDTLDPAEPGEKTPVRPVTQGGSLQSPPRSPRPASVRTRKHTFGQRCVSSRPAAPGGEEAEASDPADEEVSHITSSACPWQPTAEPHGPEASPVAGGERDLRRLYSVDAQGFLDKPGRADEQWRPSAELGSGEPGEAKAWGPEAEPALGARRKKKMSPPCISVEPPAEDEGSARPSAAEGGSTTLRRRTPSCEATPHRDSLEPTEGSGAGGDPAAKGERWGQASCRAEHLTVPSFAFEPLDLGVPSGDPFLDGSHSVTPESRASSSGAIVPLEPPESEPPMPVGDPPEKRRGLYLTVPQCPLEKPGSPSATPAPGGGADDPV
CYP2C9 act: increases human cytochrome P450 2C9 activity; 96,000 tested, 1.4% active; P11712; activation factor at 5 µM; recombinant CYP2C9, luciferin-H conversion, luminescence; stronger effect = higher value; factor 1 = untreated enzyme, 0 = blocked;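 active = activation factor of 2 or more for CYP2C9 at a 5 µM dose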
CYP2C19 inhib: human CYP2C19 inhibition; P33261; CYP2C19 Supersomes, luciferin-H EGE luminescence, 30 min; 96,000 tested, 21% active; inhibition, % at 5 µM; AID 778;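 active = CYP2C19 inhibition above a set limit at 5 µM in the primary screen, cut at about 50% in these data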
CYP2C19 act: cytochrome P450 2C19 (human) activation. recombinant CYP2C19, luciferin-H EGE luminescence; stronger effect = higher value; 0 = fully inhibited enzyme, 1 = untreated enzyme. activation factor at 5 µM. 96,000 tested, under 10 active. AID 1025;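 active = activation factor of at least 2 at 5 µM in the primary screen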
CYP2C9 inh: human CYP2C9 inhibition | inhibition, % at 5 µM | 96,000 tested, 20% active | CYP2C9 Supersomes, luciferin-H conversion, luminescence;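 active = blocking of liver enzyme CYP2C9 beyond about 50% at 5 µM, limit read from the data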
Numbers stand for hits.

CC(=O)Nc1cc(C(F)(F)F)ccc1Oc1cccc(Br)c1 was read as Cav3 T inh inactive, CYP2C9 act inactive, CYP2C19 inhib 97.5, CYP2C19 act inactive and CYP2C9 inh 58.2.
Screening COc1cc2cc(C(c3nnnn3C3CCCC3)N3CCCCC3)c(=O)[nH]c2cc1OC (centres undefined) returned Cav3 T inh inactive, CYP2C9 act inactive, CYP2C19 inhib inactive, CYP2C19 act inactive and CYP2C9 inh inactive.
For Cc1cc(C(=O)CN2C(=O)NC3(CCCc4ccccc43)C2=O)c(C)n1Cc1ccco1 (centres undefined) the results were Cav3 T inh inactive, CYP2C9 act inactive, CYP2C19 inhib inactive, CYP2C19 act inactive and CYP2C9 inh 74.
Screening c1cncc(-c2nn[nH]n2)c1 returned Cav3 T inh inactive, CYP2C9 act inactive, CYP2C19 inhib inactive, CYP2C19 act inactive and CYP2C9 inh inactive.
`CC(C)C1N(S(=O)(=O)c2ccccc2)CCN1S(=O)(=O)c1ccccc1` gave Cav3 T inh inactive, CYP2C9 act inactive, CYP2C19 inhib 100, CYP2C19 act inactive and CYP2C9 inh 100.
O=C(CSc1nnc(-c2cccs2)n1-c1cccc(Cl)c1)c1cccc2c1OCCO2 was read as Cav3 T inh inactive, CYP2C9 act inactive, CYP2C19 inhib 72.0, CYP2C19 act inactive and CYP2C9 inh 84.9.
O=C(CN1CCc2ccccc2C1)Nc1ccccc1N1CCCCCC1 was read as Cav3 T inh -3.32, CYP2C9 act inactive, CYP2C19 inhib 90.0, CYP2C19 act inactive and CYP2C9 inh 72.6.
For Cc1c(NS(=O)(=O)c2ccc3c(c2)CCN3C(=O)C2CC2)c(=O)n(-c2ccccc2)n1C the results were Cav3 T inh inactive, CYP2C9 act inactive, CYP2C19 inhib inactive, CYP2C19 act inactive and CYP2C9 inh inactive.
`CCOc1cc(C2C(C(=O)OC)=C(C)N=C3SC(C)C(=O)N32)ccc1OC(C)=O` (centres undefined) gave Cav3 T inh inactive, CYP2C9 act inactive, CYP2C19 inhib 63.8, CYP2C19 act inactive and CYP2C9 inh 59.2.
`CCCCC(=O)Nc1ccc(C(=O)N2CCN(c3ccccc3OC)CC2)cc1` gave CYP2C9 act inactive, CYP2C19 inhib 57, CYP2C19 act inactive and CYP2C9 inh 77.
CC1Cc2ccccc2N1C(=O)CSc1nnnn1C1CCCC1 (centres undefined) was read as CYP2C9 act inactive, CYP2C19 inhib inactive, CYP2C19 act inactive and CYP2C9 inh 58.
Nc1nnc(CSCc2ccc(F)cc2)s1 was read as Cav3 T inh inactive, CYP2C9 act inactive, CYP2C19 inhib inactive, CYP2C19 act inactive and CYP2C9 inh inactive.
`CC(C)c1c(O)nc(SCc2ccccc2)[nH]c1=O` gave Cav3 T inh inactive, CYP2C9 act inactive, CYP2C19 inhib inactive, CYP2C19 act inactive and CYP2C9 inh 52.
Screening CCOc1ccc(OCC)c(N=c2oc3c(C)ncc(CO)c3cc2C(N)=O)c1 returned CYP2C9 act inactive, CYP2C19 inhib inactive, CYP2C19 act inactive and CYP2C9 inh inactive.
`Cc1nc(SC2C=CS(=O)(=O)C2)n[nH]1` (centres undefined) gave Cav3 T inh inactive, CYP2C9 act inactive, CYP2C19 inhib inactive, CYP2C19 act inactive and CYP2C9 inh inactive.
NS(=O)(=O)c1cccc2cccnc12 was read as Cav3 T inh inactive, CYP2C9 act inactive, CYP2C19 inhib inactive, CYP2C19 act inactive and CYP2C9 inh inactive.
`Cc1ccc(S(=O)(=O)Nc2ccc3oc(=O)sc3c2)c(C)c1` gave CYP2C9 act inactive, CYP2C19 inhib 67, CYP2C19 act inactive and CYP2C9 inh 64.
For CCCN1C(=O)SC(CC(=O)Nc2ccc(Br)cc2)C1=O (centres undefined) the results were Cav3 T inh inactive, CYP2C9 act inactive, CYP2C19 inhib 69.9, CYP2C19 act inactive and CYP2C9 inh 52.3.
Screening CCCNC(=O)NC(=O)CN1C(=O)NC(C)(c2ccc(C)cc2)C1=O (centres undefined) returned Cav3 T inh inactive, CYP2C9 act inactive, CYP2C19 inhib inactive, CYP2C19 act inactive and CYP2C9 inh inactive.
Screening O=S(=O)(C=C(c1ccccc1)c1ccccc1)c1ccccc1 returned Cav3 T inh inactive, CYP2C9 act inactive, CYP2C19 inhib 66, CYP2C19 act inactive and CYP2C9 inh inactive.
For CN(C)c1ncc(S(=O)(=O)c2ccc(Cl)cc2)c(-c2ccc(Cl)cc2Cl)n1 the results were CYP2C9 act inactive, CYP2C19 inhib 81.1, CYP2C19 act inactive and CYP2C9 inh inactive.
Screening COc1ccc(N2CCN(C(=S)Nc3cccc(C)c3)CC2)cc1 returned CYP2C9 act inactive, CYP2C19 inhib inactive, CYP2C19 act inactive and CYP2C9 inh inactive.
For Cc1ccc(CN=Cc2[nH]c3ccc(Br)c(Cl)c3c2O)cc1 the results were Cav3 T inh -3.06, CYP2C9 act inactive, CYP2C19 inhib inactive, CYP2C19 act inactive and CYP2C9 inh inactive.
For O=C(c1noc2c1CCc1ccccc1-2)N1CCOCC1 the results were Cav3 T inh inactive, CYP2C9 act 3.2, CYP2C19 inhib inactive, CYP2C19 act inactive and CYP2C9 inh inactive.
Screening O=C(CCCCn1c(=O)[nH]c2ccccc2c1=O)NCCC1=CCCCC1 returned Cav3 T inh inactive, CYP2C9 act inactive, CYP2C19 inhib inactive, CYP2C19 act inactive and CYP2C9 inh inactive.
Screening COC(=O)c1nn(-c2ccccc2)nc1-c1nn(-c2ccccc2)nc1C(=O)OC returned Cav3 T inh inactive, CYP2C9 act inactive, CYP2C19 inhib 61, CYP2C19 act inactive and CYP2C9 inh 86.
COc1ccc(C2c3c(ncn(CCN4CCOCC4)c3=N)Oc3ccc4ccccc4c32)cc1OC (centres undefined) was read as Cav3 T inh inactive, CYP2C9 act inactive, CYP2C19 inhib inactive, CYP2C19 act inactive and CYP2C9 inh inactive.
CC(C)(C)c1ccc(C(=O)Nc2ccc(CC(=O)O)cc2)o1 was read as Cav3 T inh inactive, CYP2C9 act inactive, CYP2C19 inhib inactive, CYP2C19 act inactive and CYP2C9 inh inactive.
`O=[N+]([O-])c1ccc(Oc2cccc(Br)c2)c2ccncc12` gave Cav3 T inh inactive, CYP2C9 act inactive, CYP2C19 inhib 58.5, CYP2C19 act inactive and CYP2C9 inh inactive.
NC(=S)N/N=C/c1ccc(-c2ccc(Cl)c(Cl)c2)o1 was read as Cav3 T inh inactive, CYP2C9 act inactive, CYP2C19 inhib inactive, CYP2C19 act inactive and CYP2C9 inh inactive.
`Cc1ccc(S(=O)(=O)N2CCCCC2C(=O)N2CCN(Cc3ccccc3)CC2)cc1` (centres undefined) gave Cav3 T inh inactive, CYP2C9 act 2.9, CYP2C19 inhib 84.6, CYP2C19 act inactive and CYP2C9 inh inactive.
Screening COC(=O)CN1C(=O)C(O)(CC(=O)c2ccc(C)cc2)c2ccccc21 (centres undefined) returned CYP2C9 act inactive, CYP2C19 inhib 62.3, CYP2C19 act inactive and CYP2C9 inh inactive.
For CCOc1cc2c(cc1C(C)(C)C)NC(=O)CS2 the results were Cav3 T inh inactive, CYP2C9 act inactive, CYP2C19 inhib inactive, CYP2C19 act inactive and CYP2C9 inh inactive.
`CCOC(=O)c1nnn(-c2nonc2N)c1CSc1ccccc1` gave Cav3 T inh inactive, CYP2C9 act inactive, CYP2C19 inhib inactive, CYP2C19 act inactive and CYP2C9 inh inactive.
For COc1cccc(N2CCN(C(=O)CN(C)S(=O)(=O)c3ccc4c(c3)CCC(=O)N4)CC2)c1 the results were Cav3 T inh inactive, CYP2C9 act inactive, CYP2C19 inhib inactive, CYP2C19 act inactive and CYP2C9 inh inactive.
Screening COc1ccc(C2(CNC(=O)c3ccc(Br)o3)CCOCC2)cc1 returned Cav3 T inh inactive, CYP2C9 act inactive, CYP2C19 inhib inactive, CYP2C19 act inactive and CYP2C9 inh inactive.
Screening O=C(Nc1ccccc1)N(CCc1nc2ccccc2[nH]1)C1CCCC1 returned Cav3 T inh inactive, CYP2C9 act inactive, CYP2C19 inhib inactive, CYP2C19 act inactive and CYP2C9 inh inactive.
